# Compounds with a hit are over-represented: about 9% of the library has one in this group of screens.
# PLK1 PBD inh = inhibitors of human PLK1 polo-box domain binding | Plk1 PBD binding of FITC phosphopeptide, fluorescence polarization | AID 720504 | Potency, µM, for inactives: max response, negative = inhibition, hits mostly inhibitors | 360,000 compounds, 2.8% hits; further: series mostly up to about 57 µM; on the % scale 0 is the no-effect control and ±100 the full control effect; nearly all actives have a fitted effect of over 65% in size
# BAZ2B inh = BAZ2B (human) inhibition; Q9UIF8; AlphaScreen BAZ2B-H3K14Ac peptide displacement; Potency, µM (doses to about 114 µM), for the others: at the highest dose activity change, negative = inhibition, most hits filed as inhibitors; 360,000 compounds, 4.4% hits; AID 504333; further: on the % scale 0 is the no-effect control and ±100 the full control effect; nearly all actives have a fitted effect of over 60% in size
#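 BAZ2B 50 nM plus b-H3(5-23)K14Ac 50 nM, PBS pH 7.4/0.01% Tween-20, 30 min RT; compound added (max 110 uM), 30 min RT; streptavidin donor/Ni-chelate acceptor beads 10 ug/mL final, 20 min dark; AlphaScreen read.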
# JMJD2A Tudor = JMJD2A Tudor domain (human) inhibition; O75164; AlphaScreen JMJD2A-Tudor / H3K4me3 peptide binding; Potency, µM (titrated, usually from 114 µM), inactives show at the top dose activity change, negative = inhibition, hits mostly inhibitors; 390,000 compounds, 4.4% hits; AID 504339; further: on the % scale 0 is the no-effect control and ±100 the full control effect; nearly all actives have a fitted effect of over 50% in size
# ALOX12 inh = inhibitors of human 12S-lipoxygenase ALOX12 | Potency, µM (highest dose often 108 µM), inactives show at the top dose activity change, negative = inhibition, most hits filed as inhibitors | 580,000 compounds, 1.1% hits | purified 12hLO, xylenol orange hydroperoxide absorbance; further: on the % scale 0 is the no-effect control and ±100 the full control effect
# Target sequence (P18054 whole entry, looked up): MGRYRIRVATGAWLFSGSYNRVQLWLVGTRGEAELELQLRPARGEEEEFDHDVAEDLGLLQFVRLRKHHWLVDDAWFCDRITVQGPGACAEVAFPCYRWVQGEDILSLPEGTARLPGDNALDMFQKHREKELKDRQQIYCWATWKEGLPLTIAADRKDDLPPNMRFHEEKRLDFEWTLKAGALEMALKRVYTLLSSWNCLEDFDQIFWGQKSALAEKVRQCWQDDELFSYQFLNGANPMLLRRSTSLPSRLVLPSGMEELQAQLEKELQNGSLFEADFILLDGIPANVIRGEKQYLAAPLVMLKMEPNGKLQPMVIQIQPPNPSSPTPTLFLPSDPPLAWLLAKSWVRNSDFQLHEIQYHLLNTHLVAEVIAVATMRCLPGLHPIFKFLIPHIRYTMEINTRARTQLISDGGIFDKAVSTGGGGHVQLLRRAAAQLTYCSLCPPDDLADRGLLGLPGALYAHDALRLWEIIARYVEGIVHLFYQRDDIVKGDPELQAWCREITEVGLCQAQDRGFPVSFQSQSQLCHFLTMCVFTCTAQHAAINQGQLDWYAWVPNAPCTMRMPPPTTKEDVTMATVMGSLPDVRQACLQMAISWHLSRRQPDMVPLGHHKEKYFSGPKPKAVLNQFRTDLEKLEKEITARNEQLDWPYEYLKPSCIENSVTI
#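 Purified human 12hLO (150 nM final) in 25 mM Hepes, 0.01% Triton X-100, pH 7.0 was preincubated 15 min at room temperature with compound. Then 40 uM arachidonic acid was added, 30 min. Hydroperoxide was read by Fe-XO absorbance ratio 573/405 nm.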
# HP1b binding inh = inhibitors of HP1-beta chromodomain binding to methylated histone tails; P83916; AlphaScreen HP1-beta / biotin-H3K9me3 peptide binding; Potency, µM (series often up to 114 µM), inactives show at the top dose activity change, negative = inhibition, usual class: inhibitors; 390,000 compounds, 0.56% hits; AID 540317; further: nearly all actives have a fitted effect of over 70% in size
#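 Compound inhibition of the preformed complex between 50 nM HP1-beta and 50 nM biotinylated H3K9me3 peptide was read by AlphaScreen. Buffer was PBS pH 7.4 with 0.01% Tween-20. Incubations ran 30 min at room temperature, with 10 ug/mL donor/acceptor beads.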
# G9a block = G9a (human) methyltransferase inhibition | Q96KQ7 | G9a H3K9 monomethylation, AlphaScreen, 2 h | Potency, µM (titrated, usually from 102 µM), without a hit: at the top dose activity, negative = inhibition, most hits filed as inhibitors | 350,000 compounds, 8.8% hits | AID 504332; further: on the % scale 0 is the no-effect control and ±100 the full control effect; nearly all actives have a fitted effect of over 75% in size
#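 AlphaScreen read-out: biotin-H3K9 peptide (500 nM) methylation by 20 nM enzyme with 20 uM SAM, 2 h at room temperature after 15 min compound preincubation; anti-monomethyl H3K9 antibody plus donor/acceptor beads, 10 min dark.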
# Starred values were filed as active, the others as inactive; i = inactive; ? = inconclusive; . = no result given; ! = a repeat was not active; [ ] = another dose, or the depositor's remark. The call rests on the fitted dose curve; in most records, active means well fitted curve in the direction sought with a large enough effect; inconclusive means small, poorly fitted or top-dose-only effect, or another doubt; inactive means no such curve, though single readings can be large; an effect the other way counts as inactive or inconclusive. Potency means the concentration at half of the fitted maximal effect.
SMILES,PLK1 PBD inh,BAZ2B inh,JMJD2A Tudor,ALOX12 inh,HP1b binding inh,G9a block
O=c1[nH]c2ccccc2n1C1CCN(C(CCc2ccccc2)c2nnnn2-c2ccc3c(c2)OCCO3)CC1 (stereo unspecified),0%,.,.,-4%,.,.
COc1ccc(CNCC(=O)N2CCC3(CC2)OCCO3)cc1,-2%,35µM*,13µM*,-16%,?,22µM*
COc1cc2c(cc1OC1CCCC1)NC(=O)C21CCN(c2ccnc(C)n2)CC1,.,.,.,11%[176 µM],.,.
Cc1cc(/C=C2\C(=O)NC(=O)N(c3ccc(Br)cc3)C2=O)c(C)n1-c1cc(C(=O)O)cc(C(=O)O)c1,12µM*,56µM*,22µM*,?,?,20µM*
CC1=C[C@@H]2c3cccc4[nH]cc(c34)C[C@H]2N(C)C1,?,-26%,-23%,i,1%[57 µM],45µM*
CC[C@H]1CN2CC[C@H]1C[C@@H]2CNC(=O)COCC(=O)O,.,.,.,55%[176 µM],.,.
COc1ccc(CC(=O)N2CCN(C)CC2)cc1,-5%,8%,-10%,7%,13%,5%
COc1ccccc1CNCC(=O)Nc1cc(S(=O)(=O)N2CCCCC2)ccc1C,1%,.,1.8µM*,4%,?,.
COc1ccccc1-n1c(-c2ccccc2Cl)nc2ccccc2c1=O,5%,-24%,4%,0%,24%,17%
CC(=O)O[C@H](CC(=O)O)C[N+](C)(C)C,-5%,10%,-15%,35µM*!,29%,7%[59 µM]
Cc1ccc(OC(=O)N(C)C[C@H]2OCc3cnnn3CCCC(=O)N([C@@H](C)CO)C[C@H]2C)cc1,-21%,.,.,-10%,.,.
Cc1cc(-c2cc(C)c(N)c(C)c2)cc(C)c1N,0%,.,50µM*,-2%,?,.
CC(C)[N+](C)(CCC(C(N)=O)(c1ccccc1)c1ccccc1)C(C)C,?,-18%,25µM*,?,?,-74%[2.33 µM]
Cc1cccc(OCC(=O)N2CCN(Cc3ccc([N+](=O)[O-])cc3)CC2)c1,-15%,-1%,10µM*,-17%,?,0%
CC(C)c1cccc(O)c(=O)c1,2%,56µM*,-23%,14µM*!,49%,11µM*!
COC1=CC(=O)OC(CCc2ccc3c(c2)OCO3)C1 (stereo unspecified),-8%,.,-18%,11%,7%,.
Clc1ccc(N2CCN(Cc3ccccc3Cl)CC2)cc1,2%,?,4.5µM*,?,?,25µM*
CN1CCN(c2ccc([N+](=O)[O-])c(N)c2)CC1,-2%,4%,-26%,-5%,-2%,-4%[59 µM]
O=[N+]([O-])c1cc([N+](=O)[O-])c2ccccc2c1,.,.,.,-13%[57.4 µM],.,.
O=C1NC(=S)N(c2ccc(Br)cc2)C(=O)/C1=C/N1CCN(C(=O)c2ccco2)CC1,?,-33%,-29%,?,4%,45µM*
O=C(Cc1c[nH]c2ccccc12)N1CCN(CC(=O)N2CCCCCC2)CC1,.,.,.,0%,.,.
CC(=O)CC(c1ccccc1[N+](=O)[O-])c1c(O)c2ccccc2oc1=O (stereo unspecified),6%,-19%,-8%,-56%,30%,50µM*
COc1ccc(C=C2C(=O)N(C)C(=O)N(C)C2=O)cc1COc1ccc(NC(C)=O)cc1,-27%,?,-17%,0%,-3%,45µM*
CCOc1ccc(N2C(=O)NC(=O)/C(=C\c3cc(OC)c(OC)cc3[N+](=O)[O-])C2=O)cc1,32%,?,?,.,-17%,18µM*
Cc1cccc(-n2c(O)c(C)c(=O)[nH]c2=S)c1,12µM*,?,-16%,45µM*,33%,.
SMILES,PLK1 PBD inh,BAZ2B inh,JMJD2A Tudor,ALOX12 inh,HP1b binding inh,G9a block
CC(C)(C)c1ccc(-c2n[nH]c(=S)n2CCCN2CCOCC2)cc1,-11%,-33%,10µM*,?,4%,6.3µM*
O=C(CN1CCOCC1)c1cccc2ccccc12,-23%,50µM*,7.9µM*,?,-26%,3.2µM*
CN(C)C(=O)Oc1cc(OC(=O)N(C)C)cc([C@@H](O)CNC(C)(C)C)c1,.,.,.,.,.,26%[21.5 µM]
C[C@H](CO)N1C[C@H](C)[C@H](CN(C)C(=O)Oc2cccc3ccccc23)OCc2cnnn2CCCC1=O,-4%,.,.,-4%,.,.
CN1CCN(c2ccc([N+](=O)[O-])c3cnccc23)CC1,.,.,.,-55%,.,.
O=c1ccc2cc(O[C@@H]3O[C@H](CO)[C@@H](O)[C@H](O)[C@H]3O)c(O)cc2o1,-18%,.,-16%,-1%,27%,.
O=C(CNC(=O)c1cccs1)NCC(=O)OCC(=O)c1ccc([N+](=O)[O-])cc1,-15%,.,-4%,-6%,-2%,45µM*
Cn1c(=O)oc2cc(S(=O)(=O)N3CCC(C(=O)N4CC=C(c5ccccc5)CC4)CC3)ccc21,-10%,-3%,-15%,0%,34%,50µM*
O=c1[nH]c(=S)[nH]c(O)c1/C=C1/C=c2ccccc2=N1,1.3µM*,?,?,7%,45%,.
CC(C)OP(=O)(OC(C)C)C(O)c1ccc(Br)cc1 (stereo unspecified),-5%,-1%,-1%,14%,15%,-1%[59 µM]
O=C1NC(=O)C(=Cc2ccc(Oc3ccc([N+](=O)[O-])cc3)cc2)C(=O)N1,3µM*,-35%,56µM*,.,-6%,35µM*
Cc1cccc(N2C(=O)NC(=O)/C(=C/c3ccc(N4CCOCC4)cc3)C2=O)c1,12µM*,.,-12%,-29%,23%,?
COc1ccc(-c2nn(CCC#N)cc2C(=O)NCc2ccccc2)cc1,-2%,-16%,1%[11.4 µM],15%,32%,-1%
CC(=O)c1ccc2c(c1)C1C(Cl)C(Sc3ccccc3[N+](=O)[O-])CC1C(C(=O)O)N2 (stereo unspecified),27µM*,10µM*,35µM*,11µM*,?,7.9µM*
O=P(NS(=O)(=O)c1ccc(Br)cc1)(Oc1ccccc1)Oc1ccccc1,-15%,?,-12%,-9%,13%,-12%[12.7 µM]
COc1cc(C)c(CNCCc2c[nH]c3ccccc23)cc1C,-13%,40µM*,22µM*,?,?,?
Cc1ccc(CC2C(=O)N(C)C(=O)N(C)C2=O)s1,27µM*,-3%,-27%,?,8%,7.9µM*
CCC1(c2cccc(O)c2)CCCCN(C)C1 (stereo unspecified),-7%,0%,-9%,?,21%,-30%[59 µM]
N#Cc1ccc(NC(=O)CSc2nnc(Cc3ccccc3)o2)cc1Cl,.,.,.,-16%,.,.
COC(=O)C1=C(c2ccc(F)cc2OCc2ccccc2)C[C@@H]2CC[C@H]1N2C(=O)NCCc1ccc(F)cc1,-4%,4%,-23%,1%,35%,16%[0.501 µM]
Cc1nc2c(c(=O)[nH]1)C(c1ccccc1Cl)c1c(c3ccccc3oc1=O)O2 (stereo unspecified),0%,-2%,-10%,.,38%,18%[59 µM]
O=C1NC(=O)N(c2ccccc2)C(=O)/C1=C\c1ccc2c3c(cccc13)CC2,.,?,.,.,.,7.1µM*

# From PubChem
